Source: PubChem BioAssay
HEK293 tox – qHTS of GLP-1 Receptor Inverse Agonists: Cytotox Screen | HEK293 cAMP-luciferase reporter cells, luminescence, 24 h | Potency, µM (series often up to 38.3 µM), inactives show at the highest dose activity change, negative = inhibition, usual class: inhibitors | 0.13% of 410,000 active | AID 624418, 2012;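 note: loss of luciferase light is scored as toxicity; potency is the fitted concentration of half-maximal effect; % is set by controls: 0 for no effect and ±100 for the full control effect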
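Here, cytotoxicity is scored as loss of luminescence. The MLSMR collection was tested on cells seeded in medium containing 10% Nu serum, with a 24 hr compound exposure preceded by 12 hours of culture.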
GLP1R ag – qHTS of GLP-1 Receptor Agonists | Glucagon-like peptide 1 receptor (Homo sapiens), P43220 | HEK293 GLP-1R CRE-luciferase, luminescence, 4-6 h; cells express a hypersensitive GLP-1R form | Potency, µM (top dose mostly 45.6 µM), inactives show top-dose activation, most hits filed as activators | 0.007% of 380,000 active | AID 624172, 2012; note: potency is the fitted concentration of half-maximal effect; % of control where 0% means no effect
Target sequence (P43220 whole entry, looked up): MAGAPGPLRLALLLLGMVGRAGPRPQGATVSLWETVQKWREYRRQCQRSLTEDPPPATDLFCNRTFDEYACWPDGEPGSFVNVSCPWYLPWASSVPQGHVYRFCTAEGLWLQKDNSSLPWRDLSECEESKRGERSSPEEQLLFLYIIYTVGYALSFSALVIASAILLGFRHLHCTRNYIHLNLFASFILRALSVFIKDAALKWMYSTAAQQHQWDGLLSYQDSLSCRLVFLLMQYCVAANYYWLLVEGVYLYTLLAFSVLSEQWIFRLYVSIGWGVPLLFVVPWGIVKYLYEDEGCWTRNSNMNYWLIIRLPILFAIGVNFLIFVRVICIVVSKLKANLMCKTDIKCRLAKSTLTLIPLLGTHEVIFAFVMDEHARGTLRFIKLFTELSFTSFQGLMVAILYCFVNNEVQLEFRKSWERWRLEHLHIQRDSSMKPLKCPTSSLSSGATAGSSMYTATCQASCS
GLP1R inv ag – qHTS of GLP-1 Receptor Inverse Agonists (Inhibition Mode) | HEK293 GLP-1R CRE-luciferase, luminescence, 24 h; GLP-1R form is constitutively active | Potency, µM (titrated, usually from 38.3 µM), for inactives: at the top dose activity change, negative = inhibition, hits mostly inhibitors | 1.6% of 410,000 active; note: potency is the fitted concentration of half-maximal effect; % is set by controls: 0 for no effect and ±100 for the full control effect; nearly all actives have a fitted effect of over 55% in size
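Inverse agonists were sought by their lowering of basal cAMP reporter luciferase output in HEK293 cells stably carrying constitutively active human GLP-1R, after 24 h compound treatment.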
miR-21 reporter – qHTS Assay for Modulators of miRNAs and/orActivators of miR-21 | HeLa miR-21 FLuc reporter, luciferase, 48 h | Potency, µM (titrated, usually from 38.3 µM), without a hit: top-dose activity change, positive = activation, hits mostly activators | 340,000 tested, under 10 active | AID 2288, 2010;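 note: % of control where 0% means no effect; miR-21 action dims this reporter so a rising signal means less miR-21 action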
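HeLa cells stably expressing CMV-driven firefly luciferase with a downstream miR-21 binding sequence, endogenously expressing miR-21, were treated with titrations (up to about 40uM final) for 48 hours at 37 degree Celsius. Luciferase luminescence was read after lysis.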
PTHR1 agonist – qHTS for PTHR1 Agonists: Primary Screen. Potency, µM (highest dose often 115 µM), without a hit: top-dose activation, actives largely listed as activators. HEK293 GP2 PTHR1 cells, GloSensor cAMP luminescence, 1 h. 0.075% of 410,000 active. Parathyroid hormone/parathyroid hormone-related peptide receptor (Homo sapiens), Q03431; note: potency is the fitted concentration of half-maximal effect; nearly all actives have a fitted effect of over 55% in size
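HEK-293-derived GP2 cells expressing PTHR1 and a GloSensor cAMP reporter, 3,000/well, plated overnight, given luciferin plus IBMX (each 0.5 mM as added) for 1 h at 37 °C, then compound for 1 h at 37 °C. Luminescence was read after 15 min at room temperature.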
Pin1 inhibitor – qHTS Assay to Find Inhibitors of Pin1; Pin1 FP peptide displacement, HiFluor488, 10 min; Potency, µM (doses to about 115 µM), inactives show at the top dose activity, negative = inhibition, actives largely listed as inhibitors; 0.009% of 390,000 active; AID 504891, 2011; Peptidyl-prolyl cis-trans isomerase NIMA-interacting 1 (Homo sapiens), Q13526; active = well fitted inhibition curve with a large enough effect in the polarisation, with a control signal flat, not every such curve was filed as active; inconclusive = small, poorly fitted or top-dose-only effect, or effect the other way, or a change in a side signal; inactive = no such curve, though single readings can be large or run the other way; the % refers to the polarisation; note: potency is the fitted concentration of half-maximal effect; % is set by controls: 0 for no effect and ±100 for the full control effect
Target sequence (Q13526 whole entry, looked up): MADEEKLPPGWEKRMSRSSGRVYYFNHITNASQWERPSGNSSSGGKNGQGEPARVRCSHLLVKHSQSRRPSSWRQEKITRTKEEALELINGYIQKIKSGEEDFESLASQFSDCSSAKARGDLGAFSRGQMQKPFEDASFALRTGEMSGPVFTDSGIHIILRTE
An asterisk follows results filed as active. Hits are enriched below; roughly 1.7% of the tested compounds scored in any of these assays. Unless noted, calls come from the whole dose curve; as a rule, active = well fitted curve in the direction sought with a large enough effect; inconclusive = small, poorly fitted or top-dose-only effect, or another doubt; inactive = no such curve, though single readings can be large; an effect the other way counts as inactive or inconclusive.

What do the screens show for `COc1nc(C)cc(C)c1S(=O)(=O)c1ccccc1C`?
HEK293 tox: 0%; GLP1R ag: 0%; GLP1R inv ag: inconclusive; miR-21 reporter: 4%; PTHR1 agonist: inactive; Pin1 inhibitor: 0%

How did CCCCCc1ccc(OCCCC[n+]2ccccc2)c(CCCCC)c1 do in these assays?
HEK293 tox: inconclusive; GLP1R ag: 10%; GLP1R inv ag: 6.3µM*; miR-21 reporter: inconclusive; PTHR1 agonist: -22%; Pin1 inhibitor: -6%

How did Cc1ccc(S(=O)(=O)NC(N)=NCCC[C@@H](N)C(=O)Nc2cc(C(F)(F)F)ccc2Cl)cc1 do in these assays?
Pin1 inhibitor: 0%

What do the screens show for `CC(C)COc1ccc(C(=O)N(CC(=O)Nc2ccccc2C(F)(F)F)Cc2ccco2)cc1`?
HEK293 tox: inconclusive; GLP1R ag: 11%; GLP1R inv ag: 4.5µM*; PTHR1 agonist: inactive; Pin1 inhibitor: -1%

How did O=C(Nc1ccc(O)c2ncccc12)c1ccccc1F do in these assays?
Pin1 inhibitor: -7%

What do the screens show for `COC(=O)c1ccc(CCc2cc(O)c(Br)cc2O)cc1`?
HEK293 tox: -22%; GLP1R ag: 4%; GLP1R inv ag: 66%; PTHR1 agonist: -37%; Pin1 inhibitor: -1%

What do the screens show for `CCc1ccccc1NC(=O)Nc1cccn(Cc2ccccc2F)c1=O`?
HEK293 tox: -6%; GLP1R ag: 9%; GLP1R inv ag: 10µM*; miR-21 reporter: -2%; PTHR1 agonist: -24%; Pin1 inhibitor: 1%

Results for CC(=O)O[C@@H]1C(=O)O[C@H]2[C@@H]1OC(=O)[C@@H]2OC(C)=O ?
GLP1R ag: -1%

Results for C#C[C@@]1(OC(C)=O)CC[C@H]2[C@@H]3CCC4=CC(=O)CC[C@@H]4[C@H]3CC[C@@]21C ?
GLP1R ag: 3%

How did O=C1OCCN1C(=O)[C@H]1[C@H](c2ccc([N+](=O)[O-])cc2)C(c2ccc(F)cc2)=NN1c1ccccc1 do in these assays?
HEK293 tox: -11%; GLP1R ag: 0%; GLP1R inv ag: inconclusive; PTHR1 agonist: -31%; Pin1 inhibitor: 4%

How did O=S(=O)(c1ccc(F)cc1)N1CCN(c2nc(-c3ccc(F)cc3)nc3cc(Cl)ccc23)CC1 do in these assays?
Pin1 inhibitor: -7%

Results for NS(=O)(=O)Nc1c(Br)cc(Br)c2cccnc12 ?
Pin1 inhibitor: -17%

What do the screens show for `Cc1ccc(CN(Cc2cccn2-c2nnc(N3CCCC3=O)s2)C(=O)Nc2ccccc2Cl)cc1`?
HEK293 tox: -10%; GLP1R inv ag: inconclusive; miR-21 reporter: 9%; PTHR1 agonist: 18%; Pin1 inhibitor: 16%

How did CCC/C(=C1/c2ccccc2C(=O)N1c1ccccc1)c1ccc2[nH]ccc2c1 do in these assays?
HEK293 tox: -4%; GLP1R ag: -3%; GLP1R inv ag: 4.5µM*; PTHR1 agonist: -62%; Pin1 inhibitor: 2%

Results for Cc1cccc2cc(C#N)c(NCCNS(=O)(=O)c3ccccc3)nc12 ?
HEK293 tox: 6%; GLP1R ag: 6%; GLP1R inv ag: 7%; miR-21 reporter: -14%; PTHR1 agonist: inactive; Pin1 inhibitor: 0%

How did O=C1c2[nH]nc(-c3ccccc3O)c2C(c2cccc(Br)c2)N1Cc1ccncc1 (stereo not given) do in these assays?
HEK293 tox: inconclusive; GLP1R inv ag: 13µM*; miR-21 reporter: inconclusive; PTHR1 agonist: inactive; Pin1 inhibitor: -3%

How did O=C(NNC(=O)c1cc(-c2ccccc2)nc2ccccc12)Nc1cccc(Cl)c1 do in these assays?
HEK293 tox: 2%; GLP1R ag: -32%; GLP1R inv ag: 13µM*; miR-21 reporter: 25%; PTHR1 agonist: -16%; Pin1 inhibitor: 1%

What do the screens show for `O=C(/C=C/c1ccc(S(=O)(=O)N2CCOCC2)cc1)NCc1ccc(Cl)cc1`?
HEK293 tox: -1%; GLP1R ag: 12%; GLP1R inv ag: 3.5µM*; miR-21 reporter: 0%; PTHR1 agonist: -19%; Pin1 inhibitor: 22%

Results for Cc1ccccc1-c1nc(CN2CCC(C(=O)NCc3ccccc3Cl)CC2)c(C)o1 ?
HEK293 tox: -2%; GLP1R inv ag: 6%; miR-21 reporter: 0%; PTHR1 agonist: inactive; Pin1 inhibitor: -5%

What do the screens show for `CN1CCN(CC(=O)N2c3ccccc3C(C)(c3ccccc3)CC2(C)C)CC1` (stereo not given)?
HEK293 tox: -24%; GLP1R ag: -10%; GLP1R inv ag: 10µM*; miR-21 reporter: 9%; PTHR1 agonist: inactive; Pin1 inhibitor: 2%

How did COc1ccc(C(=O)N(Cc2ccccc2)Cc2ccc(OC)c(COc3ccc(NC(C)=O)cc3)c2)cc1 do in these assays?
Pin1 inhibitor: 8%

What do the screens show for `CCOC(=O)c1ccc(NC(=S)N2CCN(C)CC2)cc1`?
HEK293 tox: 13%; GLP1R ag: 2%; GLP1R inv ag: -22%; miR-21 reporter: -13%; PTHR1 agonist: 4%; Pin1 inhibitor: 0%

What do the screens show for `Cc1ccc(C(C)NC(=S)NCc2ccc(F)cc2)cc1C` (stereo not given)?
HEK293 tox: -1%; GLP1R ag: 5%; GLP1R inv ag: 8.9µM*; miR-21 reporter: 1%; PTHR1 agonist: inactive; Pin1 inhibitor: -2%

How did Cc1ccc(C(C)(C)C)cc1S(=O)(=O)Nc1nc2ccccc2nc1Cl do in these assays?
HEK293 tox: -15%; GLP1R ag: 0%; GLP1R inv ag: 10µM*; miR-21 reporter: 26%; PTHR1 agonist: -38%; Pin1 inhibitor: -15%
